{"source": "PubChem BioAssay AID1452", "about": "(National Center for Advancing Translational Sciences (NCATS), 2008)", "note": "The campaign covered roughly 150,000 compounds. About 190 (0.13%) were called active. Not shown: some 2% with an inconclusive outcome. The call rests on the fitted dose curve; in most records, active means well fitted inhibition curve with a large enough effect; inconclusive means small, poorly fitted or top-dose-only effect; inactive means flat fitted curve, though single readings scatter. Only a selection was taken, and actives are over-represented in it overall. On the % scale 0 is the no-effect control and ±100 the full control effect; potency means the concentration at half of the fitted maximal effect."}
{"biological_target": "Polyunsaturated fatty acid lipoxygenase ALOX12 (Homo sapiens) (UniProt P18054)", "sequence (P18054 whole entry, looked up)": "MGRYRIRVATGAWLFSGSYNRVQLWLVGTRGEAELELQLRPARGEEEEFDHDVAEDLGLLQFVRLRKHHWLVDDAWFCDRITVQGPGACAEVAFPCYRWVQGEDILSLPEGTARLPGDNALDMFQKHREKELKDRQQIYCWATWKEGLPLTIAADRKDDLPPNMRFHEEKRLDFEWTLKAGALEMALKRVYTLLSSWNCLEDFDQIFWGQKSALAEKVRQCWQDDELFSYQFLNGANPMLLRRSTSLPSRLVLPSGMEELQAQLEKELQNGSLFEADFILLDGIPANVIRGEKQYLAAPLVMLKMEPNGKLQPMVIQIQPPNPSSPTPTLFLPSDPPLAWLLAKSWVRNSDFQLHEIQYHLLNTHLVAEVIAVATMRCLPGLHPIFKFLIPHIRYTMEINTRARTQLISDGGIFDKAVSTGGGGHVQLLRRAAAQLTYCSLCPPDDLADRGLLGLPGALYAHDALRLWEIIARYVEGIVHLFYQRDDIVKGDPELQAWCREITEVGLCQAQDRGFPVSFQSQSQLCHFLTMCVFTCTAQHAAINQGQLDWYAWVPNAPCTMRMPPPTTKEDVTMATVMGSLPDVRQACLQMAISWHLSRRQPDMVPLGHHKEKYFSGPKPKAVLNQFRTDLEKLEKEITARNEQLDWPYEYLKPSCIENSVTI", "assay": "qHTS Assay for Inhibitors of 12-hLO (12-human lipoxygenase); further: nearly all actives have a fitted effect of over 55% in size", "settings": "purified 12-hLO, xylenol orange hydroperoxide absorbance; series mostly up to 57.1 µM; activity change, negative = inhibition: at the top concentration", "excerpt": "Assay Provider: Holman, T.R., University of California, Santa Cruz Screening Center PI: Austin, C.P. Screening Center: NIH Chemical Genomics Center [NCGC] Human lipoxygenase 12hLO is a member of the closely related lipoxygenase family of enzymes which catalyze the site-specific oxidation of arachidonic acid to various hormone precursor molecules and as such is a candidate for drug development in a variety of disease areas, such as cancer and inflammation. Inhibition of 12hLO activity was screened by utilizing arachidonic acid as a substrate. The extent of hydroperoxide product formation was measured by a secondary chromogenic reaction in which xylenol orange (XO, Sigma-Aldrich, cat. number 39,818-7) reacts with the ferric ions produced from the reaction between the hydroperoxide and ferrous ions. The Fe(III)-XO complex is characterized with red-shifted absorbance at 560 nm. A purified preparation of human 12hLO was supplied by Professor Ted Holman, University of California, Santa Cruz.\nAssay Protocol: Buffer: 25 mM Hepes pH 7.0, 0.01% Triton X-100. Reagents/Controls: Buffer in columns 3 and 4 as negative control (no enzyme). Substrate solution: 40 uM arachidonic acid (Sigma-Aldrich, St. Louis, MO) final concentration dispensed throughout the plate. Enzyme: 150 nM 12hLO final concentration in columns 1, 2, 5-48. Column 1 is neutral (100% activity). Column 2 contained pin-transferred titration of NDGA (nordihidroguaiaretic acid, Sigma-Aldrich, N 5023, top concentration 20 mM in DMSO, then 1:3 dilution in duplicate). (Dilution factor: 23 nL into 4 uL.) Chromogenic detection reagent (divalent iron/xylenol orange, Fe-XO): 200 uM xylenol orange plus 300 uM ferrous ammonium sulfate prepared freshly in 50 mM sulfuric acid. Assay Steps: Three uL of enzyme were dispensed to 1536-well Greiner black clear bottom plates. Compounds and controls (23 nL) were transferred via Kalypsys PinTool. The plates were incubated for 15 min at room temperature, and then 1 uL of substrate solution was added to start the reaction. After room temperature incubation for 30 minutes, 4 uL of Fe-XO solution was added to each well and the plates were incubated for 30 min. The absorbance at 405 and 573 nm were measured using ViewLux (Perkin-Elmer) High-throughput CCD imager and absorbance protocol settings. The 573-to-405 absorbance ratio was used to compute reaction progress."}
{"smiles": "O=C(COC(=O)[C@H](Cc1ccccc1)NC(=O)c1cccs1)Nc1cc(F)ccc1F", "activity change, negative = inhibition": "-0.944% (inactive)"}
{"smiles": "C=CCn1c2ccccc2c2nnc(SCc3[nH]c(=O)[nH]c3C(=O)CCCCC(=O)OCC)nc21", "activity change, negative = inhibition": "-6.15% (inactive)"}
{"smiles": "O=[N+]([O-])c1ccc(NCCCO)c(C(F)(F)F)c1", "activity change, negative = inhibition": "-1.65% (inactive)"}
{"smiles": "COc1ccc(C2CC(=O)Oc3ccc(C(C)(C)C)cc32)cc1", "note": "(stereo not drawn)", "activity change, negative = inhibition": "-4.97% [at 0.00818 µM] (inactive)"}
{"smiles": "C=CC1=C2C=C(C3CC3)N(CC(C)C)C=C2C(=O)C(C)(OC(=O)c2ccco2)C1=O", "note": "(stereo not drawn)", "activity change, negative = inhibition": "0.586% [at 11.4 µM] (inactive)"}
{"smiles": "Cc1ccccc1NC(=S)Nc1cccc([N+](=O)[O-])c1", "activity change, negative = inhibition": "4.55% (inactive)"}
{"smiles": "Cc1c(/C=N/N2C(=O)C3C4C=CC(C4)C3C2=O)c2ccccc2n1C", "note": "(stereo not drawn)", "activity change, negative = inhibition": "-0.415% (inactive)"}
{"smiles": "Cn1cccc1/C=N/NC(=O)c1ccc(OC(F)(F)C(F)F)cc1", "activity change, negative = inhibition": "-1.04% (inactive)"}
{"smiles": "COC(=O)C1=C(C(=O)OC)[C@@H]2N(C)c3ccccc3[C@@]23C[C@@H](C(=O)OC)N(S(=O)(=O)c2ccc(Br)cc2)C3=N1", "activity change, negative = inhibition": "2.4% [at 11.4 µM] (inactive)"}
{"smiles": "COC(=O)C1=C(C(=O)OC)[C@@H]2N(Cc3ccccc3)c3ccccc3[C@@]23C[C@@H](C(=O)OC)N(S(=O)(=O)c2ccc(C(F)(F)F)cc2)C3=N1", "activity change, negative = inhibition": "-1.93% [at 11.4 µM] (inactive)"}
{"smiles": "COc1cc(CCC(=O)OCC(=O)Nc2cccc(S(N)(=O)=O)c2)cc(OC)c1OC", "activity change, negative = inhibition": "3.81% (inactive)"}
{"smiles": "Cc1ccccc1C(CC(=O)c1cccs1)C(C#N)C#N", "note": "(stereo not drawn)", "activity change, negative = inhibition": "-3.86% (inactive)"}
{"smiles": "CCOc1ccc2nc(C(=O)N3CCCC(C)C3)sc2c1", "note": "(stereo not drawn)", "activity change, negative = inhibition": "0.738% (inactive)"}
{"smiles": "CCS(=O)(=O)Nc1cccc(-c2cc(-c3ccccc3)c3cc(C)ccc3n2)c1", "activity change, negative = inhibition": "1.99% (inactive)"}
{"smiles": "CC[C@@]12C=C(/C=C/c3ccccc3)[C@](CC)(C1)[C@H](c1ccccc1)CC2=O", "activity change, negative = inhibition": "5.59% (inactive)"}
{"smiles": "COc1ccc(-c2nc3c(c4c2C[C@H](c2ccccc2)OC4)CN(C(=O)c2ccco2)CC3)c(C)c1", "activity change, negative = inhibition": "3.56% [at 11.4 µM] (inactive)"}
{"smiles": "CCc1nnc(NC(=O)CCN(c2ccc(C)cc2)S(=O)(=O)c2ccccc2)s1", "activity change, negative = inhibition": "-0.864% (inactive)"}
{"smiles": "COc1ccc(-c2nc3c(c4c2C[C@H](c2ccccc2)OC4)CN(C(=O)c2cccnc2)CC3)c(C)c1", "activity change, negative = inhibition": "1.97% [at 11.4 µM] (inactive)"}
{"smiles": "C=C1c2cccc(OC)c2O[C@H](C(=O)OCC)[C@@H]1CCCCCC", "activity change, negative = inhibition": "-4.96% [at 0.00818 µM] (inactive)"}
{"smiles": "COc1cc(NC(=O)COC(=O)CSc2ccc3ccccc3c2)c(C)cc1[N+](=O)[O-]", "activity change, negative = inhibition": "0.682% (inactive)"}
{"smiles": "COc1ccc(/C=C/C(=O)OCC(=O)Nc2cccc(Oc3ccccc3)c2)c(OC)c1", "activity change, negative = inhibition": "-1.67% (inactive)"}
{"smiles": "COc1ccc(-c2nnc(SCc3cccnc3)o2)cc1", "activity change, negative = inhibition": "-1.27% (inactive)"}
{"smiles": "Cc1ccnc(N2CCC(C(=O)NC3CCCCCC3)CC2)n1", "activity change, negative = inhibition": "-2.17% (inactive)"}
{"smiles": "O=c1cc(CN2CCN(S(=O)(=O)/C=C/c3ccccc3)CC2)c2ccc(O)cc2o1", "activity change, negative = inhibition": "-3.24% (inactive)"}
{"smiles": "Cc1ccc(C2=NN(C(=O)CSc3nc(N)cc(N)n3)C(c3ccco3)C2)cc1", "note": "(stereo not drawn)", "activity change, negative = inhibition": "-1.7% (inactive)"}
{"smiles": "Cc1nc2ccccc2c(=O)n1CCCn1ccnc1", "activity change, negative = inhibition": "-0.99% (inactive)"}
{"smiles": "CCOC(=O)N1CCN(C(=O)C2CCN(Cc3ccc(OC)cc3OC)CC2)CC1", "activity change, negative = inhibition": "-2.84% (inactive)"}
{"smiles": "Cc1ccc(S(=O)(=O)Nc2nc(C)cc(N/N=C/c3ccc(O)cc3)n2)cc1", "activity change, negative = inhibition": "-3.75% (inactive)"}
{"smiles": "COc1ccc(NS(=O)(=O)c2ccc(NC(=S)NC(=O)CC(C)C)cc2)cc1", "Potency": "15.8 µM (active)"}
{"smiles": "COc1ccc(-c2c(C)cc3oc(=O)cc(-c4ccccc4)c3c2C)cc1C=O", "activity change, negative = inhibition": "-1.15% [at 0.00818 µM] (inactive)"}
{"smiles": "CCCCS(=O)(=O)N1C2=NC(C(=O)OC)=C(C(=O)OC)[C@@H]3N(Cc4ccccc4)c4ccccc4[C@]23C[C@H]1C(=O)OC", "activity change, negative = inhibition": "2.88% [at 11.4 µM] (inactive)"}
{"smiles": "C=C1C2C[C@H](O)C(C)(C)[C@@]2(O)[C@H](O)C[C@]23C[C@@](C)(O)[C@H](CC[C@H]12)[C@H]3O", "note": "(stereo partly drawn)", "activity change, negative = inhibition": "-0.156% (inactive)"}
{"smiles": "CCCCC[C@H](O)/C=C/[C@@H]1[C@@H](CC(=O)CCC(=O)O)[C@@H](O)C[C@H]1O", "activity change, negative = inhibition": "1.55% (inactive)"}
{"smiles": "C[C@H]1Cc2c(-c3ccccc3)nc3c(c2CO1)CN(C(=O)C1CC1)CC3", "activity change, negative = inhibition": "2.53% [at 11.4 µM] (inactive)"}
{"smiles": "COc1cc(NC(=S)NCCSc2ccc(C)cc2)cc(OC)c1", "Potency": "20 µM (active)"}
{"smiles": "O=C(Nc1ccc(N2C(=O)c3cccc4cccc(c34)C2=O)cc1)c1ccc(N2CCCCC2)c([N+](=O)[O-])c1", "activity change, negative = inhibition": "-0.132% (inactive)"}
{"smiles": "N#C/C(=C/c1ccc(N2CCCCC2)o1)C(=O)NCCc1c[nH]c2ccccc12", "activity change, negative = inhibition": "-7.08% (inactive)"}
{"smiles": "CCOC(=O)C1=C(C(=O)OCC)C(C(=O)OCC)N(S(=O)(=O)C(F)(F)F)c2ccccc21", "note": "(stereo not drawn)", "activity change, negative = inhibition": "-4.37% [at 0.00818 µM] (inactive)"}
{"smiles": "CCCCC/C=C\\C/C=C\\CCCCCCCCCC(N)=O", "activity change, negative = inhibition": "inactive"}
{"smiles": "COc1ccc(Br)cc1C(=O)NC(=S)Nc1cc(-c2nc3ccccc3[nH]2)ccc1C", "activity change, negative = inhibition": "-4.68% (inactive)"}
{"smiles": "CCCCC(CC(C)O)c1n[nH]c(=S)n1-c1ccccc1", "note": "(stereo not drawn)", "activity change, negative = inhibition": "2.18% (inactive)"}
{"smiles": "C=CC1=C2C=C(C3CC3)N(C(CO)CO)C=C2C(=O)C(C)(OC(=O)c2ccco2)C1=O", "note": "(stereo not drawn)", "activity change, negative = inhibition": "3.57% [at 11.4 µM] (inactive)"}
{"smiles": "COC(=O)C1(C(C)=O)CC2=CC[C@H]3C(=O)N(c4ccccc4)C(=O)[C@H]3[C@@H]2Cc2ccccc2[C@@H]1C[N+](=O)[O-]", "note": "(stereo partly drawn)", "activity change, negative = inhibition": "0.0255% (inactive)"}
{"smiles": "COCC(C)n1c(C)cc(C(=O)CSc2cc(C)c3ccccc3n2)c1C", "note": "(stereo not drawn)", "activity change, negative = inhibition": "1.24% (inactive)"}
{"smiles": "N#C/C=C\\Oc1ccc(Cl)cc1N", "Potency": "22.4 µM (active)"}
{"smiles": "CC(=O)c1c(C)[nH]c(C(=O)OCC(=O)Nc2cc(S(=O)(=O)N3CCCCC3)ccc2C)c1C", "activity change, negative = inhibition": "2.06% (inactive)"}
{"smiles": "Brc1ccc(C2=NCCC(c3ccccc3)O2)cc1", "note": "(stereo not drawn)", "activity change, negative = inhibition": "0.263% [at 0.00818 µM] (inactive)"}
{"smiles": "CC(=O)Nc1ccc(S(=O)(=O)NCC(=O)OCc2cc(=O)oc3ccc4ccccc4c23)cc1", "activity change, negative = inhibition": "1.72% (inactive)"}
